# Measurements from the supplement of paper PMC6555819.
# Legend:
# Experiment in all cases: PBM binding z-score (relative to random genomic background probes); higher = stronger binding; sequences stand for … in GC…GCGATTGACAGCGTAGAATGAAGG
# [1] = system: FXR:RXRa (NR concentration 270 nM, RXRa partner concentration 90 nM)
# In short: (§1)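 Each nuclear receptor dimer, without ligand, was incubated for 1 h on custom Agilent 4×180K protein-binding microarrays. Binding was detected with antibodies against each partner (one per run), and scanned fluorescence was regression-normalized. The binding z-scores are referenced to random human genomic background probes.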
# [2] = system: LXRa:RXRa (NR concentration 270 nM, RXRa partner concentration 90 nM)
# In short: as §1
# [3] = system: LXRa homodimer (NR concentration 270 nM)
# In short: as §1
# [4] = system: LXRb:RXRa (NR concentration 270 nM, RXRa partner concentration 90 nM)
# In short: as §1
# [5] = system: LXRb homodimer (NR concentration 270 nM)
# In short: as §1
# [6] = system: PPARa:RXRa (NR concentration 270 nM, RXRa partner concentration 90 nM)
# In short: as §1
# [7] = system: PPARg:RXRa (NR concentration 180 nM, RXRa partner concentration 90 nM)
# In short: as §1
# [8] = system: PPARg:RXRa 270nM:90nM, anti-RXR (NR concentration 270 nM, RXRa partner concentration 90 nM)
# In short: as §1
# [9] = system: PPARg:RXRa 30nM:10nM, anti-RXR (NR concentration 30 nM, RXRa partner concentration 10 nM)
# In short: as §1
# [10] = system: PPARg:RXRa 90nM:30nM, anti-RXR (NR concentration 90 nM, RXRa partner concentration 30 nM)
# In short: as §1
# [11] = system: PPARg:RXRa DBDmut IVT, anti-RXR (DBD mutation: RXRa K156A/R161A, NR concentration 270 nM, RXRa partner concentration 90 nM)
# In short: as §1
# [12] = system: PPARg:RXRa IVT, anti-PPARg (NR concentration 270 nM, RXRa partner concentration 90 nM)
# In short: as §1
# [13] = system: PPARg DBDmut:RXRa IVT, anti-PPARg (DBD mutation: PPARg1 K132A/R137A, NR concentration 270 nM, RXRa partner concentration 90 nM)
# In short: as §1
# [14] = system: PPARg DBDmut IVT, anti-PPARg (DBD mutation: PPARg1 K132A/R137A, NR concentration 270 nM)
# In short: as §1
# [15] = system: PPARg homodimer (NR concentration 180 nM)
# In short: as §1
# [16] = system: PXR:RXRa (NR concentration 270 nM, RXRa partner concentration 90 nM)
# In short: as §1
# [17] = system: PXR homodimer (NR concentration 270 nM)
# In short: as §1
# [18] = system: RARa:RXR (NR concentration 270 nM, RXRa partner concentration 90 nM)
# In short: as §1
# [19] = system: RARa homodimer (NR concentration 270 nM)
# In short: as §1
# [20] = system: RARb:RXRa (NR concentration 270 nM, RXRa partner concentration 90 nM)
# In short: as §1
Sequence,PBM binding z-score [1],PBM binding z-score [2],PBM binding z-score [3],PBM binding z-score [4],PBM binding z-score [5],PBM binding z-score [6],PBM binding z-score [7],PBM binding z-score [8],PBM binding z-score [9],PBM binding z-score [10],PBM binding z-score [11],PBM binding z-score [12],PBM binding z-score [13],PBM binding z-score [14],PBM binding z-score [15],PBM binding z-score [16],PBM binding z-score [17],PBM binding z-score [18],PBM binding z-score [19],PBM binding z-score [20]
CCTAGTTGGTCAAGTTCACACACGCTATAGGTAC,1.66,2.31,1.74,2.18,0.695,2.19,1.3,1.5,0.803,1.16,1.95,1.82,0.944,1.02,2.59,3.63,5.51,2.27,1.56,2.92
CTCGAAAGGTCGGTTGAGGTGAGTACACGGATAA,2.34,1.85,-0.128,1.5,-0.0877,2.77,0.546,1.4,0.191,0.951,0.186,0.928,0.39,-0.276,0.988,3.2,0.172,2.11,-0.296,3.15
TAGCCTACGTCATGCGGGCCAGTATAGTGTCGGC,-0.993,-0.942,-0.548,-1.15,-0.753,-0.592,0.156,-0.778,-0.767,-0.769,-0.258,-0.361,-0.565,-0.82,-1.11,-0.921,-1.11,-0.886,-1.36,-0.527
CGTCAAAGTTCAACTAAGGCAACGTAAAGCACGC,6.41,6.09,3.57,3.9,1.79,4.93,4.8,5.53,1.96,4.18,0.00616,2,0.22,-0.059,3.19,4.83,4.13,3.62,1.59,5.21
TCATATAGGTAAATGCTAGGTGAAAGCCCGATCT,0.778,0.754,0.00437,0.675,-0.102,1.4,0.799,2.27,3.75,3.05,3.61,2.73,0.828,0.941,0.598,0.505,-0.0207,1.05,0.798,0.444
AGTCAAAGATCACTAGGTAACGTAAGATTCAGCT,-0.239,0.0788,-0.206,0.152,-0.329,1.52,2.34,2.95,0.876,2.3,1.14,2.97,0.137,0.156,0.697,-0.103,0.0772,0.125,0.459,0.233
CCAGACAGGTCAAAGGTAACTCAGTCTGGTACGC,6.4,4.97,0.903,4.17,0.453,5.83,7.89,7.43,6.13,8.02,3.48,3.96,-0.0161,0.672,2.75,4.5,0.483,6.08,0.857,4.52
CAGCCTAGGTCAGGGTCAGTATAGGAGGAACGTT,3.28,2.28,0.154,2.3,-0.746,3.73,2.37,2.52,0.577,1.52,1.2,2.57,0.511,-0.598,1.63,2.38,0.127,3.04,0.15,4.31
CCTAGCAAGCCAGGGTCACTCAAGCATTTCGCTT,2.31,1.92,-0.142,2.16,-1.12,3.13,0.169,1.09,-0.503,0.224,-0.127,0.222,-0.962,-1.46,0.888,2.78,0.054,3.42,-0.000742,2.41
CCTTACGGGACACGAGGTTATAGCACGACGAGCG,0.657,0.725,0.391,0.535,-0.204,1.27,1.38,0.573,0.0152,0.477,0.526,0.867,0.559,0.413,0.721,0.701,0.477,0.935,0.721,1.11
ATCTCTAGGTAAGACTCAGTTTAGTGAAGAACGC,0.613,0.734,0.489,0.362,0.843,-0.0694,0.158,0.112,0.213,0.579,2.06,1.06,1.01,0.79,0.494,0.177,0.554,0.162,1.22,0.222
TCTTGTAGATCGAGCAGGTTAAGAAAGCCTGAGT,-0.145,0.0215,-0.393,0.284,-0.755,0.628,-0.657,1.17,2.46,1.69,1.19,-0.156,0.439,0.279,0.237,0.342,-0.0974,0.496,-0.293,-0.102
CGTCCAAGCTCATAGGAGGTCAGTGAAGACAGAT,0.888,1.51,1.08,1.33,-0.0875,1.92,0.491,0.292,-0.158,0.173,0.199,0.722,-0.21,-0.262,1.08,1.59,0.494,1.79,0.761,2.03
GCTATTAGTTCAAAGGGCAACCGAATGATTCTCG,2.78,2.89,0.929,2.17,0.2,3.79,4.51,5.96,5.32,6.42,0.957,1.81,0.146,0.19,2.2,3.21,1.29,4.32,1.11,3.3
CATTACGGGTCAAGGTTATAGCACGGGTGGTACG,5.89,5.21,1.53,3.61,1.18,5.27,5.67,5.45,2.22,4.39,3.5,4.53,0.969,1.08,2.26,3.72,0.701,4.69,1.58,4.43
